# Reference: PubChem BioAssay
# Calls of active or inactive are those of the source. Unless noted, no rule for the calls is given here.
# What was measured:
# [1] = test system: XIP peptide (Xip251-270) binding; test: small-molecule binders of XIP peptide, primary screen, biochemical, small-molecule microarray, fluorescence 635/667 nm, 0.1 µg/mL protein (AID 1182); conditions: fluorescent protein binding, 635 nm, higher = more signal, called active from +8 up or from −8 down
# XIP peptide (Xip251-270) = test: small-molecule binders of XIP peptide, primary screen, biochemical, small-molecule microarray, fluorescence 635/667 nm, 0.5 µg/mL protein (AID 1183); conditions: small-molecule microarray binding, fluorescence 635 nm; higher = more signal
# [2] = Plasmodium falciparum growth inhibition, primary screen, strain 3D7, DAPI fluorescence, 100 nL (AID 1184);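 also: parasites grown inside human red blood cells in medium with human serum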; conditions: P. falciparum 3D7 growth, 3 d, higher = more signal
# [3] = target: Homeobox protein Hox-A13 (Mus musculus) (UniProt Q62424); test: inhibitors of HoxA13-DNA binding, primary screen, biochemical, fluorescence polarization, labeled oligonucleotide (AID 1185); conditions: 15 min, higher = more signal, called active from +8 up or from −8 down
# [4] = inhibitors of hydroxyurea-induced Chk1 phosphorylation, primary screen, imaging, HeLa, phospho-Chk1 antibody, percent positive cells (AID 1186); conditions: hydroxyurea-induced phospho-Chk1 immunofluorescence imaging, higher = more signal
# [5] = inhibitors of hydroxyurea-induced Chk1 phosphorylation, primary screen, imaging, HeLa, phospho-Chk1 nuclear intensity (AID 1187); conditions: hydroxyurea-induced phospho-Chk1 immunofluorescence imaging, higher = more signal
# Homeobox protein Hox-A13 (Mus musculus), sequence (Q62424 whole entry, looked up): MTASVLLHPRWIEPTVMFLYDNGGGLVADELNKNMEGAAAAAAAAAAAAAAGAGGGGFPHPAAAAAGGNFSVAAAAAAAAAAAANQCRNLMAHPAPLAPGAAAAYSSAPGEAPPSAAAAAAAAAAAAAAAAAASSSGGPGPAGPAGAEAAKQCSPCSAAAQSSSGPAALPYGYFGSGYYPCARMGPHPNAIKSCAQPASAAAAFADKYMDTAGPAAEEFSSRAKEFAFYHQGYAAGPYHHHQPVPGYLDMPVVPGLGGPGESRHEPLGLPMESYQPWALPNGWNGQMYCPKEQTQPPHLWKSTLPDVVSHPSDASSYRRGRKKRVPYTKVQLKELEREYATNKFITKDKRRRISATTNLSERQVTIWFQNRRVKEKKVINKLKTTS
SMILES,composite z-score [1],composite z-score (XIP peptide (Xip251-270)),z-score [2],z-score [3],z-score [4],z-score [5]
COC(=O)[C@@]1(Cc2ccccc2)[C@H]2c3cc(C(=O)N4CCCC4)n(CCSCCO)c3C[C@H]2CN1C(=O)c1ccccc1,0.343 (inactive),0.752,-1.7,-5.06 (inactive),1.45 (inactive),0.501 (inactive)
CC(C)[Si]1(C(C)C)OCc2cc(-c3ccc(-c4ccc(Cl)c(Cl)c4)o3)nc(CCc3ccccc3)c21,-0.218 (inactive),-0.355,-0.946,0.0584 (inactive),-0.691 (inactive),-0.229 (inactive)
CC(C)C[C@@H]1NC(=O)CNC(=O)[C@@]23C(=O)N[C@@H](Cc4ccccc4)C2[C@H](C)[C@@]2(C)O[C@H]2C3/C=C/C/C=C\CNC1=O (stereo not given in full),0.408 (inactive),0.767,0.0276,-6.42 (inactive),-0.284 (inactive),0.0034 (inactive)
CC(C)(C)OC(=O)CC[C@]1(C(=O)N2CCCCC2)COC(c2ccc(OCCCO)cc2)=N1,0.252 (inactive),0.643,-1.4,-4.56 (inactive),-0.334 (inactive),0.131 (inactive)
COC(=O)C(CC#Cc1ccc2c(c1)[C@]1(C(=O)N2)[C@H](c2ccc(O)cc2)N2[C@H](c3ccccc3)[C@H](c3ccccc3)OC(=O)[C@H]2[C@@H]1C(=O)N1CCCCCCC1)C(=O)OC,0.225 (inactive),0.59,-1.92,2.08 (inactive),-0.0422 (inactive),0.413 (inactive)
C=C(CCCC)C(=O)CC[C@H](OC(C)=O)c1ccc(OCCO)cc1,0.783 (inactive),0.227,-3.07,-6.07 (inactive),-0.427 (inactive),-0.523 (inactive)
C=CCN1C(=O)[C@]2(O[C@H](CCO)[C@@H]([Si](C)(C)c3ccc(OC)cc3)[C@@H]2C)c2cc(N3C(=O)COc4ccccc43)ccc21,0.879 (inactive),0.677,-2.85,-3.34 (inactive),-1.42 (inactive),-1.34 (inactive)
O=C1O[C@H](c2ccccc2)[C@H](c2ccccc2)N2[C@H]1[C@@H](C(=O)N1CCCCCCC1)[C@]1(C(=O)Nc3ccc(C#CC4(O)CCCCCC4)cc31)[C@H]2c1ccccc1OCCO,5.88 (inactive),0.943,-1.88,4.4 (inactive),-0.0468 (inactive),0.285 (inactive)
CCC(CC)C(O)C1C=CC2C(=O)N(c3ccccc3)C(=O)C2N1Nc1ccc([N+](=O)[O-])cc1 (stereo not given),0.39 (inactive),0.493,1.38,-3.49 (inactive),-0.37 (inactive),-1.56 (inactive)
CCOC(=O)C[C@H]1[C@H](OC(=O)c2ccc(-c3ccccc3)cc2)[C@@H](NC(=O)CC(C)C)c2cc(OCCCO)ccc2N1C(=O)c1ccccc1,0.22 (inactive),-0.0545,-0.419,-3.33 (inactive),-0.228 (inactive),-0.0761 (inactive)
C=C(CCCC)C(=O)CC[C@H](OC(=O)c1ccccc1-c1ccccc1C(=O)O)c1ccccc1OCCO,0.267 (inactive),0.0422,-2.61,-5.63 (inactive),-0.309 (inactive),-0.102 (inactive)
C=C(/C(=C/C[C@H](OC(=O)c1ccncc1)c1cccc(OCCO)c1)c1cnc2ccccc2c1)C(C)C,0.0082 (inactive),0.67,-1.42,-5.01 (inactive),0.654 (inactive),0.212 (inactive)
COc1cc2c(cc1OC)CN(C(=O)[C@@H]1[C@H]3C(=O)O[C@H](c4ccccc4)[C@H](c4ccccc4)N3[C@H](c3ccc(O)cc3)[C@@]13C(=O)Nc1ccc(C#CCCO)cc13)CC2,1.33 (inactive),0.723,-1.16,-2.6 (inactive),0.189 (inactive),0.28 (inactive)
CO[C@H]1O[C@H](CO)[C@@H](OC(=O)CCc2ccccc2)[C@H](OC(=O)c2cc3ccccc3[nH]2)[C@H]1OC(=O)c1cc2ccccc2[nH]1,0.983 (inactive),0.637,-1.03,-0.797 (inactive),-0.616 (inactive),-1.27 (inactive)
[N-]=[N+]=Nc1ccccc1C[C@]1(C(=O)O)N=C(c2ccc(OCCCO)cc2)O[C@H]1c1ccccc1,0.471 (inactive),0.641,0.283,-5.34 (inactive),0.496 (inactive),0.558 (inactive)
C=CCNC(=O)[C@H]1[C@@H]2C(=O)O[C@@H](c3ccccc3)[C@@H](c3ccccc3)N2[C@@H](c2ccc(O)cc2)[C@]12C(=O)N(C(=O)OCCOC)c1ccc(C#CCC(C(=O)OC)C(=O)OC)cc12,2.8 (inactive),0.761,-2.07,-0.414 (inactive),-0.0546 (inactive),-0.0093 (inactive)
CS(=O)(=O)CCOC(=O)C1=CC(CCCO)=CC(C2CC2)N(Cc2cccc(OC(F)(F)F)c2)C=C1C(=O)OCCS(C)(=O)=O (stereo not given),0.892 (inactive),-0.221,-2.11,-6.49 (inactive),-0.002 (inactive),-0.36 (inactive)
CN1C=C(C(=O)OCCS(C)(=O)=O)C(C(=O)OCCS(C)(=O)=O)=CC(c2ccc(CO)cc2)=CC1c1cccs1 (stereo not given),0.514 (inactive),0.496,-2.58,-5.46 (inactive),-0.163 (inactive),-0.265 (inactive)
CN1C(=O)C2C(C1=O)C1C=C(CCCO)C2C(c2cccs2)N1Cc1cc2c(cc1Br)OCO2 (stereo not given),0.0841 (inactive),0.757,-0.654,-8.9 (active),0.214 (inactive),0.228 (inactive)
O=C1C2C=CC(C(O)c3ccco3)N(Nc3ccccc3)C2C(=O)N1c1ccccc1 (stereo not given),1.11 (inactive),0.8,0.125,-2.27 (inactive),0.209 (inactive),-0.0253 (inactive)
Cc1ccc(S[C@]2(C(=O)NC(C)C)CC(=O)N(Cc3ccccc3Cl)[C@@H]2c2ccc(CO)cc2)cc1,0.73 (inactive),-0.11,-1.49,-3.73 (inactive),-0.0383 (inactive),-0.0912 (inactive)
COCCCNC(=O)[C@@]1(Sc2ccc(C)cc2)CC(=O)N(C(C)C)[C@@H]1c1ccc(CO)cc1I,0.287 (inactive),0.609,-1.63,-4.13 (inactive),0.121 (inactive),0.579 (inactive)
O=C1C2C=CC(C(O)C=Cc3ccc([N+](=O)[O-])cc3)N(Nc3ccccc3)C2C(=O)N1c1ccccc1 (stereo not given),-0.375 (inactive),0.596,-0.054,-4.58 (inactive),-0.744 (inactive),-0.913 (inactive)
CCOC(=O)C[C@H]1[C@H](OC(=O)c2ccc(C(=O)c3ccccc3)cc2)[C@@H](NC(=O)CC(C)C)c2cc(OCCCO)ccc2N1C(=O)Cc1ccc(OC)cc1,0.595 (inactive),0.396,-0.241,-3.06 (inactive),0.291 (inactive),-0.261 (inactive)
C=C(/C(=C/C[C@H](OC(=O)c1ccncc1)c1ccccc1OCCO)c1cnc2ccccc2c1)C(C)C,-0.0266 (inactive),0.615,-2.96,-4.2 (inactive),0.39 (inactive),0.0188 (inactive)
